Each structure is given as a SMILES string. Measured potencies and affinities stand elsewhere.

For this assay, the system named is Cryptococcus neoformans. Particulars: Concentration 32 ug.mL-1; ASSAY_TEST Inhibition of Fungal Growth; detection method Resazurin; Absorption (OD600-OD570); plate type 384well; NBS; CORNING #3640. (In general: The colour change of resazurin is a common sign of viable cells or microbes.)
As to `O=C(Cn1nc2c(SCc3ccc(Cl)cc3)nccn2c1=O)Nc1ccccc1F`, the Inhibition is listed as -4.96%.
The figure for `O=C(Cn1nc2c3cc(-c4ccc(F)cc4)nn3ccn2c1=O)NCc1ccccc1Cl` is -27.16%.
Turning to `COc1ccc(OC)c(NC(=O)Cn2nc3ccc(-c4ccc(Cl)cc4)nn3c2=O)c1`, the Inhibition is given as -17.15%.
On to `COc1ccc(-c2cc3c4nnc(SCC(=O)Nc5ccccc5Cl)n4ccn3n2)cc1`, for which the Inhibition was -26.87%.
Regarding `COc1ccc(-c2cc3c4nnc(SCC(=O)Nc5ccc(OC)c(Cl)c5)n4ccn3n2)cc1`, the Inhibition was -21.63%.
With `COc1cccc(Oc2nccn3c(=O)n(CC(=O)Nc4cccc(Br)c4)nc23)c1`, the Inhibition was -8.58%.
The figure for `O=C(Cn1nc2nc(Nc3ccc(F)cc3)ccn2c1=O)NCc1ccc(F)cc1Cl` is -8.71%; for `Cc1ccc(-c2ccc3nn(Cc4cccc(Cl)c4)c(=O)n3n2)cc1C` it is -10.16%.
With `Cc1ccc(NC(=O)Cn2nc3ccc(SC(C)(C)C)nn3c2=O)cc1C`, the Inhibition is recorded as -7.37%.
The figure for `Cn1c(=O)c2sccc2n2c(=O)n(Cc3cccc(Br)c3)nc12` is -9.95%; for `CCc1cccc(C)c1NC(=O)Cn1nc2ccc(SCc3ccc(Cl)cc3)nn2c1=O` it is -13.19%.
On to `Cn1c(=O)c2ccc(C(=O)NC3CCCCC3)cc2n2c(=O)n(CC#N)nc12`, for which the Inhibition was -18.77%.
Take `O=C(CSc1nc2ccccc2n2c(-c3ccccc3)nnc12)Nc1ccc(Br)cc1`: the Inhibition is given as -26.76%.
With `Cc1cccc(C)c1NC(=O)Cn1nc2c(N3CCSCC3)nc3ccccc3n2c1=O`, the Inhibition is recorded as -23.14%.
Consider `COc1ccc(Cn2nc3ccc(-c4ccc(Cl)cc4)nn3c2=O)cc1F`, for which the Inhibition is -15.51%.
For the compound `CCOc1ccccc1NC(=O)Cn1nc2c3cc(-c4ccc(OC)cc4)nn3ccn2c1=O`, the Inhibition is -6.6%.
Take `CCOc1ccc(NC(=O)CSc2nnc3c(=O)n(-c4ccc(OCC)cc4)ccn23)cc1`: the Inhibition is reported as -11.05%.
The figure for `Cc1cc(C)c(NC(=O)CSc2nnc3c4cc(-c5ccccc5)nn4ccn23)c(C)c1` is -13.87%; for `COc1cccc(Sc2nc3ccccc3n3c(=O)n(CC(=O)N4CCCc5ccccc54)nc23)c1` it is -20.75%.
As for `O=S(=O)(c1ccc2nncn2c1)N(Cc1ccccc1F)c1ccc2c(c1)OCCO2`, the Inhibition was -6.58%.
The figure for `COc1ccc(CCNC(=O)Cn2nc3c(N4CCOCC4)nccn3c2=O)cc1OC` is -10.16%; for `N#Cc1ccc(NC(=O)Cn2nc3c(Oc4ccccc4)nccn3c2=O)cc1` it is -7.22%.
Then `COc1ccc(C(=O)CSc2nnc3c(=O)n(-c4ccc(F)cc4)ccn23)cc1`, with -10%; and `Cc1ccc(CN(c2ccc3c(c2)OCO3)S(=O)(=O)c2ccc3nnc(C)n3c2)cc1`, with -2.21%; and `COc1ccc(NC(=O)Cn2nc3ccc(-c4ccc(C)c(C)c4)nn3c2=O)cc1OC`, with -43%.
The figure for `CC(C)Cn1c(=O)c2sccc2n2c(=O)n(CC(=O)N3CCC(Cc4ccccc4)CC3)nc12` is -94.76%; for `Cc1ccc(-n2ccn3c(SCC(=O)c4c[nH]c5ccccc45)nnc3c2=O)cc1C` it is -5.1%.
For the compound `CCC(C)NC(=O)CSc1nnc2c(=O)n(Cc3ccc(F)cc3)ccn12` (centres undefined), the Inhibition is given as -22.53%.
Then `CSc1cccc(NC(=O)Cn2nc3c(SC4CCCCC4)nccn3c2=O)c1`, with -1.74%; and `Cc1cccc(NC(=O)Cn2nc3c(SCc4ccc(Cl)cc4)nccn3c2=O)c1C`, with -31.05%; and `CCc1nnc2ccc(S(=O)(=O)N(Cc3ccccc3F)c3ccc(OC)cc3)cn12`, with -4.31%.
Then `O=C(CSc1nnc2c(=O)n(-c3ccccc3)ccn12)Nc1cccc(F)c1`, with -21.7%; and `Cc1c(Cl)cccc1NC(=O)Cn1nc2c(N3CCOCC3)nc3ccccc3n2c1=O`, with -24%.
Then `Cc1cccc(Sc2nc3ccccc3n3c(=O)n(CC(=O)Nc4c(C)cc(C)cc4C)nc23)c1`, with -23.88%; and `CCOc1ccccc1NC(=O)Cn1nc2c(N3CCN(c4ccccc4)CC3)nccn2c1=O`, with -7.83%.
With `NC(=O)CSc1nnc2c(=O)n(-c3ccc(F)cc3)ccn12`, the Inhibition was -6.51%.
The figure for `COc1ccccc1-n1ccn2c(SCC(=O)Nc3ccc(F)cc3F)nnc2c1=O` is -9.49%; for `COc1cccc(CNC(=O)CSc2nnc3ccc(C(=O)Nc4cccc(F)c4)cn23)c1` it is -5.04%.
The figure for `O=c1c2sccc2n2c(=O)n(Cc3ccc(Br)cc3)nc2n1Cc1cccs1` is -28.37%.

By Inhibition is commonly meant the drop in the measured response relative to a control, in per cent.

The values are drawn from ChEMBL document CHEMBL4513146, “CO-ADD screening of Karazin Kharkiv National University (Ukraine) compounds”.
